Records with an inconclusive call do not appear. Activity calls are given as the source filed them. The call rests on the fitted dose curve; in most records, active means well fitted inhibition curve with a large enough effect; inconclusive means small, poorly fitted or top-dose-only effect, or effect the other way; inactive means flat fitted curve, though single readings scatter. Numbered stars: 1 amine (or outer) side, 2 acyl side, 3 side chain; on linkers, the order of the positions; unused ones are H or OH. Bridge positions count the residues as written; N and C are the ends. Square brackets hold non-standard residues; d marks the D form. Peptide text beside a SMILES is read from it. I, II: the chains in the order shown. Actinocin(9to1) = Cc1c2oc3c(C)ccc(C(=O)[*:1])c3nc-2c(C(=O)[*:2])c(N)c1=O; NMeV = CN[C@H](C(=O)O)C(C)C; Sar = CNCC(=O)O

Sequence of ATP-dependent 6-phosphofructokinase (Trypanosoma brucei brucei) (O15648 whole entry, looked up): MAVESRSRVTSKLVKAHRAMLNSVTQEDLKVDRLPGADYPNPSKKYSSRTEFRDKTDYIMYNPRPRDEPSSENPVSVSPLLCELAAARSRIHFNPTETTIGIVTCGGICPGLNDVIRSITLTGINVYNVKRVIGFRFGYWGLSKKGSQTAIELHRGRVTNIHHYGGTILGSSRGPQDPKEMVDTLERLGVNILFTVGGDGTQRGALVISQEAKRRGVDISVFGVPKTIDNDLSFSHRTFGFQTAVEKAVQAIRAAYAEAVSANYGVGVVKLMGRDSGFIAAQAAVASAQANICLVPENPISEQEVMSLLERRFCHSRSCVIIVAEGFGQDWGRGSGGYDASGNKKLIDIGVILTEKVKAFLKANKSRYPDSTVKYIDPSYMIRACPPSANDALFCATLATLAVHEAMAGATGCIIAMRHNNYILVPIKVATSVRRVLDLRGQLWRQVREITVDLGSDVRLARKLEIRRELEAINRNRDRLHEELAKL

In this test the target is ATP-dependent 6-phosphofructokinase (Trypanosoma brucei brucei) (UniProt O15648). The experiment in a line: qHTS Assay to Find Inhibitors of T. brucei phosphofructokinase: hit validation (AID 492961).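 Further: luminescence reports ADP formed as PFK phosphorylates fructose-6-phosphate with ATP.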 The conditions noted are these: T. brucei PFK, ADP-Glo luminescence; series mostly up to 51.4 µM. The gist of the method:
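Measures ADP output of PFK (1.25 nM) at 0.1 mM ATP, 0.5 mM F6P, pH 8.0 TEA buffer with 5 mM MgCl2. No-enzyme wells define full inhibition; uninhibited enzyme wells define zero.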
On the technique in general: In qHTS, concentration-response curves come from the screen itself.
Consider `CC1OC(C)OC(C)O1` (centres undefined), for which the outcome was inactive.

`NP(N)(=O)NC(=O)c1ccc(F)cc1`: the molecule was classed as inactive.

With `CC(C)(N)Cc1ccc(Cl)cc1`, the outcome was inactive.

With `c1ccc2c(c1)Nc1ccccc1S2`, the outcome was inactive.

`CCOP(=S)(OCC)Oc1cc(C)nc(C(C)C)n1`: the molecule was called inactive.

For the molecule `CC(C)(C)NCC(O)c1cc(Cl)c(N)c(Cl)c1` (centres undefined), the call was inactive.

Turning to `CC(=O)Nc1cc([As](=O)(O)O)ccc1O`, the result was inactive.

`CC(C)NCC(O)c1ccccc1Cl` (centres undefined): the result was inactive.

For the molecule `Cc1ccc(-c2nc3ccc(C)cn3c2CC(=O)N(C)C)cc1`, the call was inactive.

For the molecule `NCCc1cc(O)c(O)cc1O`, the molecule was classed as inactive.

With `FC(F)(F)c1cccc(C2=CCN(CCc3ccc4ccccc4c3)CC2)c1`, the result was inactive.

On to `Oc1ccccc1-c1ccccc1`, for which the result was inactive.

In the case of `O=P1(NCCCl)OCCCN1CCCl` (centres undefined), the molecule was classed as inactive.

In the case of `C#CCOC(C(=O)OCCN(C)C)(c1ccccc1)c1ccccc1`, the result was inactive.

Turning to `CN1C(=S)CN=C(c2ccccc2)c2cc(Cl)ccc21`, the call was inactive.

On to `Oc1cccc2cccnc12`, for which the molecule was classed as inactive.

Regarding `O=C(NC(O)C(Cl)(Cl)Cl)NC(O)C(Cl)(Cl)Cl` (centres undefined), the outcome was inactive.

`N[C@@H](Cc1ccc(N(CCCl)CCCl)cc1)C(=O)O`: the result was inactive.

For the molecule `CC(C)CC(N(C)C)C1(c2ccc(Cl)cc2)CCC1` (centres undefined), the outcome was inactive.

`CCCC1CCCCN1` (centres undefined): the outcome was inactive.

Consider `C=C1CC[C@@]2(O)[C@H]3Cc4ccc(O)c5c4[C@@]2(CCN3CC2CC2)[C@H]1O5`, for which the outcome was inactive.

As for `O=[N+]([O-])c1cc([As](=O)(O)O)ccc1O`, the call was inactive.

For `CCN(CC)CCN1C(=O)CN=C(c2ccccc2F)c2cc(Cl)ccc21`, the molecule was called inactive.

In the case of `Oc1cc(Cl)ccc1Oc1ccc(Cl)cc1Cl`, the outcome was inactive.

Regarding `COc1ccc(C(=O)c2c(C)n(CCN3CCOCC3)c3ccccc23)cc1`, the molecule was called inactive.

As to `Cc1c2oc3c(C)ccc(C(=O)N[C@@H]4C(=O)N[C@H](C(C)C)C(=O)N5CCC[C@H]5C(=O)N(C)CC(=O)N(C)[C@@H](C(C)C)C(=O)O[C@@H]4C)c3nc-2c(C(=O)N[C@@H]2C(=O)N[C@H](C(C)C)C(=O)N3CCC[C@H]3C(=O)N(C)CC(=O)N(C)[C@@H](C(C)C)C(=O)O[C@@H]2C)c(N)c1=O` (I: T[dV]P[Sar][NMeV] / II: T[dV]P[Sar][NMeV]; ester I:1-I:C, II:1-II:C; linker I:N-II:N via Actinocin(9to1)), the result was inactive.

Turning to `C[C@]12C/C(=C/O)C(=O)C[C@@H]1CC[C@@H]1[C@@H]2CC[C@@]2(C)[C@H]1CC[C@]2(C)O`, the call was inactive.

In the case of `CC(C)=CC1C(C(=O)OCc2cccc(Oc3ccccc3)c2)C1(C)C` (centres undefined), the result was inactive.

Consider `CCOC(=O)C1(c2ccccc2)CCN(CCC(C#N)(c2ccccc2)c2ccccc2)CC1`, for which the outcome was inactive.

Values taken from PubChem BioAssay (NCATS).
